# tim10-1 inh = growth inhibitors of tim10-1 mutant yeast, primary screen, luminescence, uHTS | S. cerevisiae tim10-1 ts strain growth, BacTiter-Glo, 24 h | inhibition, % at 20 µM | 330,000 tested, 2.2% active;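 active = inhibition of at least 40%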;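 also: mutant grown at 25 °C; 0% = DMSO wells with yeast and 100% = wells holding no yeast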
# tim23-1 inh = growth inhibitors of tim23-1 mutant yeast, primary screen, luminescence, uHTS | S. cerevisiae tim23-1 growth, BacTiter-Glo luminescence, 24 h | inhibition, % at 20 µM | 330,000 tested, 1.3% active;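 active = growth inhibition of the mutant yeast at or above 50%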;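 also: temperature-sensitive mutant grown at 25 °C; plate controls were DMSO-treated mutant yeast for no effect and medium wells lacking yeast for full effect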
# V-ATPase pH = regulators of yeast V-ATPase proton pumping, primary screen, pHLuorin cytosolic pH fluorescence; S. cerevisiae; response, % at 10 µM; 350,000 tested, 0.37% active; AID 504577, 2011; in the data active = response mostly above about 7.3%, no sharp cut-off; inactive = mostly below about 5.4%; also: actives read high
# PfHsp90 yeast 2 = growth inhibition of PfHsp90-expressing yeast, primary screen, antimalarial PfHsp90 inhibitor project, S. cerevisiae, BacTiter-Glo luminescence, single point, set 2. BacTiter-Glo ATP, 48 h; yeast lacking PDR1 and PDR3 efflux regulators. inhibition, % at 9.4 µM. 310,000 tested, 0.32% active. AID 504621, 2011;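 active = every replicate shows inhibition above about 80%, whatever the replicate mean, limit read from the data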;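 also: 0% = DMSO neutral controls and 100% = 20 µM radicicol positive controls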
# TIM10 inh = growth inhibitors of isogenic TIM10 control yeast, primary screen, counter-screen for tim10-1 yeast inhibitor project, luminescence, uHTS; inhibition, % at 10 µM; AID 463195, 2010; 330,000 tested, 1.4% active; S. cerevisiae TIM10 strain growth, BacTiter-Glo luminescence, 24 h;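 active = inhibition of 40% or more at the single tested concentration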;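 also: wild-type TIM10 isogenic control strain grown at permissive 25 °C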
# tim23-1 confirm = tim23-1 mutant yeast growth inhibitors, confirmation, luminescence, single concentration; AID 463218, 2010; inhibition, % at 20 µM; 4,400 tested, 83% active; S. cerevisiae tim23-1 growth, BacTiter-Glo luminescence, 24 h; shares compounds with tim23-1 inh;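 active = inhibition above about 39% in either of two replicate wells at 20 µM, limit read from the data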;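 also: temperature-sensitive tim23-1 mutant grown at 25 °C; 0% = DMSO wells with yeast and 100% = medium wells without yeast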
# The depositor's hits bear a star; . = no result shown. An excerpt weighted towards active compounds, which were near 3.7% of everything screened.
SMILES,tim10-1 inh,tim23-1 inh,V-ATPase pH,PfHsp90 yeast 2,TIM10 inh,tim23-1 confirm
O=C(CN1C(=O)c2cccc3cccc1c23)NC1CCCCC1,0.9,4.6,-2.7,-35.2,14.4,.
Cc1cccc(N2CCc3c2nc2ccc(Br)cc2c3N)c1,31.8,75.7*,2.5,3.2,27.7,62.5*
N#C/C(C(N)=O)=c1/ccc2c(c1)N1C3=C(CCCC3)CC3CCCCC31N=2 (stereo not given),25.9,62.9*,.,.,19.2,52.0*
CCc1nnc(N2C(=O)c3ccc(Oc4ccc([N+](=O)[O-])cc4)cc3C2=O)s1,29.3,63.7*,3.1,8.2,34.4,39.0
CCn1cc(Br)c(C(=O)NN)n1,9.6,9.0,-11.0,11.3,-7.2,.
Cc1ccc(SCC(=O)OCC(=O)NC(C)c2ccc(Br)cc2)cc1 (stereo not given),23.3,6.8,-0.7,-37.0,-4.4,.
Cc1cccc(C2=NN(c3ccc(Br)cc3)[C@@H](C(=O)N3CCOC3=O)[C@@H]2C)c1,26.7,51.4*,-1.4,-11.5,15.2,31.5
O=C(N/N=C/c1ccc([N+](=O)[O-])s1)c1ccncc1,33.8,62.9*,2.4,1.7,38.9,66.7*
O=C1CC(c2cccc(Br)c2)c2cc3c(cc2N1)CCC3 (stereo not given),37.5,57.9*,-4.0,-74.6,8.2,51.9*
N#Cc1nc(-c2cccs2)oc1NCc1ccc(Cl)cc1,24.3,50.5*,-0.9,10.5,23.4,55.2*
Nc1nc(N)nc(C2C=CCCC2)n1 (stereo not given),.,.,-11.4,2.7,.,.
Nc1c(N(Cc2ccco2)C(=O)c2ccc(Cl)cc2)c(=O)[nH]c(=O)n1Cc1ccccc1,-0.1,59.7*,-0.3,.,16.4,65.6*
Cc1c(N2C(=O)/C(=C\c3ccccc3O)SC2=S)c(=O)n(-c2ccccc2)n1C,24.3,67.5*,3.7,-28.6,32.3,63.3*
COc1ccc2nc(N3CCCCC3)c(C#N)cc2c1,2.6,8.3,-2.0,1.1,10.4,.
COc1ccc(S(=O)(=O)N2CCN(CCOc3ccc(Br)cc3)CC2)cc1OC,20.0,31.8,7.2,-4.8,12.7,.
O=S(=O)(Nc1cccnc1)c1cccc(C(F)(F)F)c1,13.6,4.4,1.3,.,7.1,.
CCOC(=O)Nc1nc(-c2ccccc2)c(C(=O)c2ccc(Cl)cc2)s1,34.0,52.8*,4.0,-17.6,34.2,59.4*
Cc1ccc(NC(=O)C(=O)c2c[nH]c3ccccc23)cc1,-7.0,10.3,2.2,-2.7,-13.8,.
CS(=O)(=O)N(CC(=O)O)c1cc(C(F)(F)F)ccc1Cl,-8.0,14.5,3.7,24.7,-5.9,.
CCOc1cc(C)cc2oc(=O)cc(-c3ccccc3)c12,33.3,34.5,3.2,-43.6,-0.6,.
CCN(Cc1ccccc1)C(=O)c1ccc(C)c(S(=O)(=O)N2CCCCC2)c1,22.9,50.0*,-1.3,-6.9,14.7,38.3
CN(CC(=O)Nc1ccc(Cl)c(C(F)(F)F)c1)C(=O)c1ccc2c(c1)NC(=O)CS2,-10.4,-0.4,5.7,-4.1,-2.6,.
O=C(CC(O)(c1ccccc1)c1ccccc1)Nc1ccccn1,.,.,11.7,11.2,.,.
CCCC(=O)NC(c1ccccc1Cl)c1ccc2cccnc2c1O (stereo not given),3.5,50.5*,-2.5,113.3*,-22.1,52.9*
Cc1cc(Cl)ccc1OCC(=O)Nc1nc(-c2cccnc2)cs1,-7.5,-10.4,3.0,-34.5,-3.7,.
SMILES,tim10-1 inh,tim23-1 inh,V-ATPase pH,PfHsp90 yeast 2,TIM10 inh,tim23-1 confirm
O=[N+]([O-])c1ccc(CSc2nnc(-c3cccnc3)o2)cc1,14.7,12.2,-2.0,29.7,-0.2,.
COc1ccccc1C(=O)Nc1cccc(S(=O)(=O)N2CCCC2)c1,6.2,97.8*,1.0,-26.1,2.0,28.7
O=C(Nc1ccc(-c2noc(CCc3ccccc3)n2)cc1)c1ccco1,37.7,55.1*,1.3,18.6,30.1,61.1*
O=C(Cc1cccs1)N(Cc1cccs1)C1(C(=O)NC2CCCC2)CCCCC1,18.7,30.7,2.0,72.7,27.0,.
C(=N\Nc1nc(-c2cccnc2)nc2ccccc12)/c1ccccc1,17.4,26.9,-0.9,.,9.7,.
CCC(=O)NC(c1cc(Cl)c2cccnc2c1O)C(C)C (stereo not given),37.9,52.4*,0.1,-1.4,-17.5,52.5*
